# Experimental data published in PubChem BioAssay AID624296 (National Center for Advancing Translational Sciences (NCATS), 2012).
# The whole screen tested about 350,000 compounds, of which about 9,900 (2.8%) were called active. A call without a number means that no potency is given here. Inconclusive results (about 15%) are left out. The call rests on the fitted dose curve; in most records, active means well fitted activation curve with a large enough effect; inconclusive means small, poorly fitted or top-dose-only effect; inactive means no such curve, though single readings can be large or run the other way. For the sample, actives were picked, then their nearest neighbours and some compounds at random.
# Assay: A quantitative high throughput screen for small molecules that induce DNA re-replication in MCF 10a normal breast cells. Further: nearly all actives have a fitted effect of over 50% in size.
# Details: MCF 10A DNA re-replication, Hoechst nuclear intensity, 48 h; series mostly up to 46.1 µM
# Potency means the concentration at half of the fitted maximal effect.
row,Compound,Potency
1,COc1ccccc1C(=O)COC(=O)COc1ccc(C#N)cc1,inactive
2,CSc1ncccc1C(=O)NC1CCCCCC1,inactive
3,CCN(C(=O)CSc1cccc[n+]1[O-])c1ccccc1,inactive
4,COc1cccc(NC(=O)COc2cccnc2[N+](=O)[O-])c1,inactive
5,O=S(=O)(NCCc1ccc(F)cc1)c1cccc2cccnc12,inactive
6,CN(CC(=O)Nc1ccc(Cl)c(C(F)(F)F)c1)C(=O)CCC(=O)c1ccccc1,inactive
7,CC1CN(C(=O)c2cc(COc3c(F)cccc3F)on2)CCN1C (configuration not stated),inactive
8,O=C(c1cccc(S(=O)(=O)N2CCCCCC2)c1)N1CCN(Cc2ccccc2)CC1,inactive
9,CCOC(=O)[C@@H]1[C@H]2COc3ccc(Br)cc3[C@H]2N2C(=O)N(c3ccc(C)cc3)C(=O)[C@@]12C,inactive
10,O=C(NCc1ccc2c(c1)OCO2)c1cc([N+](=O)[O-])ccc1N1CCOCC1,5.8 µM (active)
11,N/C(=N\OC(=O)N1c2ccccc2Sc2ccccc21)c1ccc(Br)cc1,5.17 µM (active)
12,CS(=O)(=O)c1ccc2nc(NC(=O)c3ccc(N4CCCC4=O)cc3)sc2c1,inactive
13,CC(=O)c1c(C)oc2ccc(NS(=O)(=O)c3ccccc3)cc12,inactive
14,CCc1noc(C)c1C(=O)Nc1nc2ccc(OC)cc2s1,inactive
15,CC(=O)Nc1cccc(-c2cnc3ccccc3n2)c1,inactive
16,COC(=O)c1ccc2c(=O)n(CC3CCCO3)c(=S)[nH]c2c1 (configuration not stated),23.1 µM (active)
17,COc1ccc(OC)c(CN2CCN(C(=O)CNC(=O)c3cc(C)cc(C)c3)CC2)c1,inactive
18,Cn1c(Cc2cccc3ccccc23)nnc1SCC(=O)N1CCN(c2cccc(Cl)c2)CC1,13 µM (active)
19,COc1ccc2c(c1)C=CC1(O2)N(CCO)c2ccccc2C1(C)C (configuration not stated),20.6 µM (active)
20,O=C(C[C@H]1C/C=C\C[C@@H](NC(=O)OCC2c3ccccc3-c3ccccc32)C(=O)O[C@@H](c2ccccc2)CNC1=O)N[C@H](CO)Cc1ccccc1,10.3 µM (active)
21,S=c1[nH]nc(CSCc2ccc(Cl)cc2Cl)n1-c1ccccc1,20.6 µM (active)
22,CCOC(=O)c1cnc(-n2nc(C)cc2C)nc1Nc1cccc(C(C)=O)c1,inactive
23,CNC[C@H]1Oc2c(NC(=O)C3CCCCC3)cccc2C(=O)N([C@H](C)CO)C[C@@H]1C,inactive
24,CC(=O)N(C1=C(Cl)C(=O)c2ccccc2C1=O)c1ccc(C(=O)O)cc1,5.8 µM (active)
25,COc1ccc(OC)c2c(N)c(C#N)c(C(F)(F)C(F)(F)F)nc12,inactive

row,Compound,Potency
1,Cc1ccc(O)c(CNc2nc3ccccc3[nH]2)c1,inactive
2,O=C(Nc1cccc(S(=O)(=O)NC2=NCCC2)c1)c1ccc(F)cc1F,inactive
3,COc1cccc2sc(N(CCCN(C)C)C(=O)CCS(=O)(=O)c3ccccc3)nc12,6.51 µM (active)
4,O=C(N[C@@H](Cc1c[nH]c2ccccc12)C(=O)O)OCC1c2ccccc2-c2ccccc21,inactive
5,c1ccc2cc3c(NCCN4CCOCC4)ccnc3cc2c1,4.61 µM (active)
6,CC(=O)Oc1ccc(C(C)=O)c2c1OCCO2,inactive
7,CC(C)(C)OC(=O)C[C@@H]1C/C=C\C[C@@H](CC(=O)NCCO)C(=O)N[C@H](Cc2c[nH]c3ccccc23)COC1=O,inactive
8,COc1ccc(CCNC(=O)Cn2c(=O)n(CC3CCCO3)c(=O)c3ccccc32)cc1OC (configuration not stated),inactive
9,CCOc1ccc(N2C(=O)CSC2=NC#N)cc1,inactive
10,COc1ccc(S(=O)(=O)N2CCCCC2)cc1NC(=O)COc1ccccc1,inactive
11,CC1C(=O)N(Cc2ccccc2)c2ccccc2N1C(=O)c1ccccc1 (configuration not stated),inactive
12,CC(C)(C)C(=O)Nc1cccc(-c2ccc[nH]2)n1,inactive
13,C/C(=N\Nc1ccc(Cl)nn1)c1ccccc1O,inactive
14,CCN(CC)CCCC(C)n1c2nc(=O)[nH]c(=O)c-2nc2cc(Cl)ccc21 (configuration not stated),inactive
15,CCOC(=O)N(Cc1ccccc1)C1CC1,inactive
16,COc1ccc(CCNC(=O)CCn2c(=O)c3ccccc3n(CC(=O)NCC3CCCO3)c2=O)cc1OC (configuration not stated),inactive
17,Cc1ccc(C(=O)O)c(NC=O)c1OCc1ccccc1,inactive
18,CCCNC(=S)N1CCCC(c2nc3ccccc3[nH]2)C1 (configuration not stated),inactive
19,CN(CC(=O)NCCc1ccc(F)cc1)CC(=O)Nc1ccc(F)c(F)c1F,inactive
20,CCCOc1ccc(C(=O)NCCc2ccccc2)cc1,inactive
21,COc1ccc2nc(N3C(=O)C(O)=C(C(=O)c4ccco4)C3c3ccco3)sc2c1 (configuration not stated),inactive
22,Cc1cccc(-c2ncc(CN3CCC(CO)(CCCc4ccccc4)CC3)cn2)c1,18.4 µM (active)
23,CC(OC(=O)c1ccc([N+](=O)[O-])cc1)C(=O)NCC1CCCCC1 (configuration not stated),inactive
24,Cc1ccccc1N1CCN(S(=O)(=O)c2ccc3ccccc3c2)CC1,inactive
25,Cc1ccc(NC(=O)CCC(=O)N2CCC(c3ccccc3)=N2)cc1S(=O)(=O)N1CCCCC1,18.4 µM (active)

row,Compound,Potency
1,CCOc1cc(NC(=O)c2ccccc2C(=O)O)c(OCC)cc1NC(=O)c1ccccc1F,inactive
2,O=C(CN1C(=O)NC2(CCOc3ccccc32)C1=O)NCc1ccc(F)cc1 (configuration not stated),inactive
3,CC(C)(C)[C@H]1C=C(C(=O)NCc2ccccc2)O[C@@H](OCc2ccc(CO)cc2)C1,inactive
4,O=C(c1ccc(Cl)nc1)N1CCN(S(=O)(=O)c2ccc3c(c2)OCCO3)CC1,inactive
5,CCc1nnc(NC(=O)c2sc3nc(C)cc(COC)c3c2N)s1,inactive
6,O=c1ccc(S(=O)(=O)N2CCCC2)cn1Cc1nc(-c2ccccc2)no1,inactive
7,Cc1ccc(NC(=O)CN(C)C(=O)c2cccc(S(=O)(=O)N3CCCC3)c2)cc1,inactive
8,Cc1cccc(C(=O)N[C@H](C(=O)NCc2cccs2)C(C)C)c1,inactive
9,Cc1ccc(OC(=O)c2cc3ccccc3o2)cc1,inactive
10,CCCn1c(C)cc(C(=O)COC(=O)c2c(C)nn(-c3ccccc3)c2C)c1C,9.2 µM (active)
11,COc1cc(COCC(O)CN2CCN(Cc3ccc4c(c3)OCO4)CC2)cc(OC)c1OC (configuration not stated),inactive
12,CC(C)(C)S(=O)(=O)N1Cc2cc(CO)cc(CCO)c2[C@H]1CCO,inactive
13,CCOc1ccc(C(=O)Nc2cc(OC)ccc2OC)cc1,inactive
14,O=C(Nc1ccncc1)c1ccc(Cl)c([N+](=O)[O-])c1,inactive
15,Cc1cccc(-c2nc3ccccc3c(=O)n2NC(=O)Cc2ccc(Cl)cc2)c1,inactive
16,O=C1CN(C(=O)COC(=O)/C=C/c2ccc(F)cc2)c2ccccc2N1,inactive
17,CC1CCCCC1NC(=O)NC(=O)COC(=O)C1=NN(c2ccccc2)C(=O)CC1 (configuration not stated),inactive
18,COc1ccc(OCc2cn3c(C)cc(C)nc3n2)cc1,inactive
19,O=C(/C=C/c1ccccc1)c1ccccc1O,20.6 µM (active)
20,O=c1cc(N2CCCCC2)c(-c2ccccc2)nn1Cc1cccc(F)c1,20.6 µM (active)
21,COc1ccc2[nH]c3c(c2c1)CCN1C(=O)C(CC(=O)NCCCN(C)C)C[C@H](C(=O)N2CCOCC2)[C@@]31CCC1CCCC1 (some centres not stated),inactive
22,O=C(COC(=O)c1cc(S(=O)(=O)N2CCOCC2)ccc1F)NC1CC1,inactive
23,Cc1ccc(C(=O)NCC(c2cccs2)N(C)C)cc1S(=O)(=O)N1CCOCC1 (configuration not stated),inactive
24,CCC(=O)N1CCN(c2ccccc2NC(=O)COc2cccc(C)c2C)CC1,inactive
25,CN(C)C(=O)CCc1ccc2c3c([nH]c2c1)[C@]1(CCc2ccccc2)[C@@H](C(=O)N2CCCCC2)C[C@H](CC(=O)NCCC2=CCCCC2)C(=O)N1CC3,inactive

row,Compound,Potency
1,COc1ccc(C2=Nn3c(nnc3-c3ccccc3OC)SC2)cc1OC1CCCC1,0.651 µM (active)
2,COc1ccc(-c2csc(-c3cccs3)n2)cc1OC,inactive
3,O=S(=O)([N-]c1nc2ccccc2nc1-[n+]1ccc(Cc2ccccc2)cc1)c1ccc(Br)s1,9.2 µM (active)
4,CCC(CO)Oc1cc(NC(=O)c2cccc3ccccc23)c2ncn(C(C)C)c2c1 (configuration not stated),inactive
5,Cc1cccc(NC(=O)c2ccc3c(=O)n(CC4CCCO4)c(=S)[nH]c3c2)c1 (configuration not stated),inactive
6,O=C(c1nnc(-c2ccc(Cl)cc2)o1)C1CCCC1,inactive
7,COc1cc(C2C(C(=O)c3ccc(C)o3)=C(O)C(=O)N2CCc2ccccc2)ccc1O (configuration not stated),inactive
8,COc1ccc(CCNC(=O)c2cc(-c3ccc4c(c3)OCO4)on2)cc1OC,inactive
9,O=C(CCCOc1ccccc1)NNC(=O)c1ccc(Cl)cc1,inactive
10,CN(C)S(=O)(=O)c1ccc(C(=O)NCC2(N3CCOCC3)CCCCC2)cc1,inactive
11,COc1ccc(N2C(=O)CNC2=S)cc1,inactive
12,CCC(C)CCN1CCN=C1N(C)C (configuration not stated),inactive
13,CCCC(CNC(=O)COC(=O)C1=NNC(=O)CC1)c1ccc(Cl)cc1Cl (configuration not stated),inactive
14,Cc1nnc(OCC(=O)NCCC2=CCCCC2)c2ccccc12,20.6 µM (active)
15,CC(C)Cc1nnc(N)s1,inactive
16,COc1cccc(N2CCN(CC(=O)Nc3ccnn3C3CCCC3)CC2)c1,inactive
17,Cc1ccc2nc(Nc3ccccc3)cc(C)c2c1,inactive
18,CC(C)(C)c1ccc(/C=C/C(=O)Nc2ncccn2)cc1,inactive
19,Cc1ccc(S(=O)(=O)N(C)C)cc1NC(=O)c1ccc(-n2cncn2)c([N+](=O)[O-])c1,inactive
20,COC(=O)c1ccccc1NC(=O)CSc1nc2c(c(=O)[nH]1)CCC2,inactive
21,COC(=O)c1c(NC(=O)CCCC(=O)O)sc2c1CCCCC2,inactive
22,C[C@H](CO)N1C[C@H](C)[C@H](CN(C)C(=O)Nc2ccc(C(F)(F)F)cc2)Oc2c(NC(=O)c3ccncc3)cccc2C1=O,inactive
